Screens (PubChem BioAssay)
An excerpt weighted towards active compounds, which were near 2.9% of everything screened.
ADAM17 inh = inhibits human ADAM17. P78536. recombinant ADAM17, EDANS/DABCYL FRET peptide cleavage. inhibition, % at 6.95 µM. 370,000 tested, 0.83% active;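 active means inhibition above the mean of compounds lying between control limits plus 3 SD, set per campaign, cut at about 8.5% in these data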
KLK7 zymogen act = activates the human kallikrein-7 zymogen; 370,000 tested, 0.9% active; activation, % at 7 µM; P49862; purified proKLK7, EDANS-DABCYL substrate fluorescence; 100% is mature enzyme control, 0% vehicle;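 active means activation above the mean of all tested compounds plus 3 SD, computed per campaign excluding outliers beyond control limits, cut at about 13% in these data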
ADAM10 inh = inhibits human ADAM10 | O14672 | recombinant ADAM10, EDANS/DABCYL FRET peptide cleavage, 3 h | inhibition, % at 7 µM | 370,000 tested, 0.62% active | AID 720582;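 active means inhibition above a per-campaign cutoff equal to the mean of compounds falling between control-based bounds plus 3 SD, cut at about 20% in these data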
PLCb3 inh = inhibitors of human phospholipase C beta3; 370,000 tested, 0.18% active; inhibition, % at 12.2 µM; Purified PLC-beta3, fluorogenic substrate, fluorescence; AID 720704; Q01970; in the data active means inhibition above about 11%
PLC-gamma1 inh = inhibitors of human phospholipase C gamma1; inhibition, % at 12.2 µM; 370,000 tested, 0.84% active; purified PLC-gamma1, fluorogenic substrate, fluorescence; AID 720700; P19174; in the data active means inhibition above about 9.5%
KLK7 act conf = proKLK7 activation, confirmation | purified proKLK7, EDANS-DABCYL substrate fluorescence; scaled: vehicle 0, mature enzyme 100 | activation, % at 7 µM | 3,200 tested, 68% active | shares compounds with KLK7 zymogen act;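 active means activation, as change over the incubation, above the mean of all tested compounds plus 3 SD, cut at about 13% in these data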
EDANS interfere = optically interferes with EDANS-DABCYL signal, flagging KLK7 hits | EDANS-DABCYL substrate fluorescence interference, no enzyme, 4 h; solvent 0%, active enzyme control 100% | shares compounds with KLK7 zymogen act | activation, % at 7 µM | AID 686952 | 3,200 tested, 80% active;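 active means activation above the all-compound mean plus 3 SD, ignoring values outside control-based bounds, cut at about 4.8% in these data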;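 further: value is the 4 h activation minus the activation read at time zero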
EDANS interf = counter-screen for kallikrein-7 activators: EDANS-DABCYL interference, dose response | shares compounds with KLK7 zymogen act | EDANS-DABCYL peptide fluorescence interference, no enzyme | EC50, µM | 250 tested, 20% active | AID 720493;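 active means compounds that raise the fluorescence signal in this interference counterscreen, with EC50 at or below 10 µM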;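 further: intact quenched peptide substrate alone read at 355 nm excitation and 520 nm emission; signal is fluorescence gain from T0 to T4 after four hours at room temperature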
Of the large screens only hits and unclear results are named; the others gave an inactive call (follow-up assays come after a bar, where shown).

Cc1ccc2nc3c(c(N)c2c1)CCN3c1ccccc1	KLK7 zymogen act 105.7 | KLK7 act conf inactive | EDANS interfere inactive
CCOC(=O)[C@@H]1[C@H]2COc3ccc(Br)cc3[C@@H]2N2C(=O)N(c3ccc(C)cc3)C(=O)[C@]12C	none
CCCS(=O)(=O)c1c(S(=O)(=O)CCC)c2cc(-c3ccncc3)ccn2c1C(=O)OC	KLK7 zymogen act 66.0 | KLK7 act conf 67.2 | EDANS interfere 64.5
O=C(NCCc1ccc(Cl)cc1)Nc1ccc(Cl)cc1	none
COc1ccc(C2C3=C(CC(C)(C)CC3=O)N(C)C3=C2C(=O)CC(C)(C)C3)cc1	KLK7 zymogen act 35 | KLK7 act conf 16 | EDANS interfere 25
COc1ccc(-c2cc(C(F)(F)F)nc(SCCC(=O)N3CCN(C)CC3)n2)cc1	none
COCCNC(=O)CSc1nc2cc3c(cc2c(=O)n1Cc1ccco1)OCO3	none
Nc1c(-c2ccccc2)nc(Cl)nc1-c1ccccc1	KLK7 zymogen act 42 | KLK7 act conf 78 | EDANS interfere 78
COCCN(C(=O)Cc1cccs1)C(C(=O)NC1CCCC1)c1ccc(OC)c(OC)c1 (stereo not given)	none
CCCC(=O)N1CCC1(C)C(=O)Nc1ccc2nccnc2c1 (stereo not given)	KLK7 zymogen act 13 | KLK7 act conf inactive | EDANS interfere 8.5
Cc1ccc(NC(=O)C2=CC(c3cccs3)=NS(=O)(=O)N2C)cc1	KLK7 zymogen act 18 | KLK7 act conf 22 | EDANS interfere 13 | EDANS interf inactive
N=c1c(C(=O)NCc2ccc(F)cc2)cc2c(=O)n3ccccc3nc2n1CC1CCCO1 (stereo not given)	KLK7 zymogen act 21 | KLK7 act conf inactive | EDANS interfere inactive
O=S(=O)(O)c1ccc(N2N=C(c3ccccc3)CC2c2ccccc2)cc1 (stereo not given)	KLK7 zymogen act 56 | KLK7 act conf 72 | EDANS interfere 66
Cc1ccc(-c2nnc(-n3ncc(C#N)c3N)c3ccccc23)cc1C	none
COC(=O)[C@]12CCCCC=C1N(Cc1ccccc1)C(=O)[C@H](CC(=O)NCc1cccc3ccccc13)C2	none
CC(=O)Nc1ccc(C=NNc2ccc([N+](=O)[O-])cc2S(=O)(=O)Nc2ccccc2C(=O)O)cc1	none
c1cc2c3c(cccc3c1)C(N1CCOCC1)=N2	KLK7 zymogen act 44.3 | KLK7 act conf 47.4 | EDANS interfere 46.0
O=C(O)c1ccc(/C=N/NC(=O)c2cc(-c3cccs3)nc3ccccc23)cc1	KLK7 zymogen act 23 | KLK7 act conf 28 | EDANS interfere 21 | EDANS interf inactive
CCc1cc2c(CN3CCN(Cc4ccccc4)CC3)cc(=O)oc2cc1O	KLK7 zymogen act 62.0 | KLK7 act conf 21.1 | EDANS interfere inactive | EDANS interf inactive
Cn1c2ccsc2c2ncn(Cc3ccccc3F)c(=O)c21	KLK7 zymogen act 65 | KLK7 act conf 65 | EDANS interfere 62
COC(=O)c1ccccc1NC(=O)CCNC(=O)Cn1cnc2ccccc2c1=O	none
COCCCn1c(=N)c(C(=O)NCC2CCCO2)cc2c(=O)n3ccccc3nc21 (stereo not given)	KLK7 zymogen act 33 | KLK7 act conf inactive | EDANS interfere 15
CCCCc1c(-c2ccccc2OC)ncn1C1CCCCC1	none
Cc1ccc(C(C)NC(=O)c2cc3ccccc3oc2=O)cc1C (stereo not given)	none
Cc1cccc2nc(CSc3nc4ccccc4[nH]3)cn12	none
Cc1ccc(-n2[nH]c(C)c(C=Nc3ccc4[nH]c(=O)[nH]c4c3)c2=O)cc1C	KLK7 zymogen act 179 | KLK7 act conf 186 | EDANS interfere 169
COC(=O)CSc1ccc2c(N)c(C(=O)OC)sc2c1	KLK7 zymogen act 45 | KLK7 act conf 27 | EDANS interfere 29
Cc1sc(N)nc1-c1ccccc1	none
CCN(CC(=O)Nc1cccc(S(=O)(=O)N2CCCC2)c1)CC(=O)Nc1ccccc1OC	none
Cc1ccc2nc(N3CCN(C(=O)CCC(=O)O)CC3)nc(-c3ccccc3)c2c1	KLK7 zymogen act 27.5 | KLK7 act conf inactive | EDANS interfere inactive
CCOC(=O)c1c(-c2ccccc2)oc2ccc(OC(C)C(=O)O)cc12 (stereo not given)	KLK7 zymogen act 36 | KLK7 act conf inactive | EDANS interfere inactive
COCCn1c(N)c(S(=O)(=O)c2cccs2)c2nc3ccccc3nc21	KLK7 zymogen act 56 | KLK7 act conf 24 | EDANS interfere 26
N=c1c(C(=O)NCC2CCCO2)cc2c(=O)n3ccccc3nc2n1Cc1ccc(Cl)cc1 (stereo not given)	none
Cc1ccc(NC(=O)/C(C#N)=C/c2cc(C)n(-c3ccc(N4CCOCC4)c([N+](=O)[O-])c3)c2C)c(C)c1	none
CCOc1cc(C=O)ccc1OCCn1c([N+](=O)[O-])cnc1C	none
CCn1c(SCC(=O)N2CCCc3ccccc32)nc2c1c(=O)n(C)c(=O)n2C	none
CCOC(=O)CC1C(=O)NCCN1C(=O)c1cc2c(=O)n3cccc(C)c3nc2s1 (stereo not given)	KLK7 zymogen act 43 | KLK7 act conf 25 | EDANS interfere 32
COC(=O)C1=C(C)N(Cc2ccc(C(F)(F)F)cc2)C(=NCc2ccc3c(c2)OCO3)NC1c1ccccc1C(F)(F)F (stereo not given)	none
O=S1(=O)CCN2C=C(Cl)C=C(Cl)C2=N1	KLK7 zymogen act 25 | KLK7 act conf 33 | EDANS interfere 29
CN1C(=O)c2cccc3c(S(=O)(=O)N4CCCC4C(=O)O)ccc1c23 (stereo not given)	KLK7 zymogen act 17 | KLK7 act conf 42 | EDANS interfere 46
CCN1CCN(C(=S)Nc2ccsc2C(=O)OC)CC1	none
COc1ccc(-c2cc(C(F)(F)F)nc(SCC(N)=O)n2)cc1	KLK7 zymogen act 15.1 | KLK7 act conf inactive | EDANS interfere 6.6
CCOC(=O)CNS(=O)(=O)c1ccc2c3c(cccc13)C(=O)N2CC	KLK7 zymogen act 77 | KLK7 act conf 64 | EDANS interfere 69
